Reference: PubChem BioAssay
Results filed as inconclusive are left out. Calls of active or inactive are those of the source.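 How the source made its calls, unless noted: active means viability at or under a set limit in both replicates, limit being median viability minus 3 SD (cut at about 48% in these data, passing the limit was not always enough); inconclusive means at or under the limit in just one replicate; inactive means at or above the limit in both replicates.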

Experiments:
[1] = reducers of endogenous Her2 protein level, primary screen, SKBR3 breast tumor cells, AlphaScreen, ATP viability (AID 461;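 active means Her2 level under about 52% in both replicate screens, with viability over 70% of control, limit read from the data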;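 on Her2 level: lower value means less Her2 protein in the cells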;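 on viability: percent of carrier control wells set as 100% viability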); details: 18-24 h, measured here: SKBR3 viability, ATP luminescence, at 10 µM
[2] = biological target: Receptor tyrosine-protein kinase erbB-2 (Homo sapiens) (UniProt P04626); assay: as above; details: 18-24 h, at 10 µM, stronger effect = lower value
[3] = SK-BR-3 cell growth inhibitors, pilot screen, 24 h, human (AID 572;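 active means viability at or below 10% of carrier control in both of two separate runs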;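 further: compound exposure lasted between 18 and 24 h rather than exactly 24 h; 100% = carrier-treated control wells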); details: SK-BR-3 viability, CellTiter-Glo luminescence, at 10 µM, stronger effect = lower value
[4] = HUVEC growth inhibition – cell-based, human, primary screen (AID 575;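 active means viability at or below 30% in both replicate assays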;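 further: 100% = median of untreated cell wells with 0.1% DMSO on each plate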); details: HUVEC proliferation, CellTiter-Glo luminescence, 72 h; at 10 µM; stronger effect = lower value
[5] = growth inhibitors of H69AR lung tumor, primary screen, human, duplicate replicates (AID 580); details: H69AR lung tumor cells viability, ATP luminescence, 72 h; at 10 µM; stronger effect = lower value;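 further: 100% = mean luminescence of untreated wells and 0% = no signal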
[6] = reversal of MRP1-mediated doxorubicin resistance, pilot screen, H69AR cells, doxorubicin co-treatment (AID 601;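 active means viability loss from added drug above about 55%, and viability with drug at most 40%, in both replicates, limit read from the data, passing the limit was not always enough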); details: CellTiter-Glo, 72 h, at 10 µM; for differential viability (reversal): stronger effect = higher value
[7] = 384-well plate pilot, post-Golgi transport modulator project, inhibition of yeast transport mutant growth (AID 636; in the data active means inhibition above about 31%); details: absorbance 615 nm, about 18 h, stronger effect = higher value
[8] = growth suppression of yeast trafficking mutant, preliminary HTS, modulators of trafficking downstream of Golgi apparatus project, 1536-format plate, OD 615 nm (AID 637; in the data active means inhibition above about 30%); details: yeast transport mutant growth, absorbance 615 nm, 18 h; stronger effect = higher value
[9] = OD615 S. cerevisiae growth inhibition, permissive medium, pilot counter-assay, permissive growth control for S. cerevisiae lifespan shortening project (AID 705;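 active means growth inhibition above 25% in both replicates, a cutoff set 3 SD above the mean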); details: OD615, 24 h, at 10 µM, stronger effect = higher value
[10] = Restrictive medium S. cerevisiae growth inhibition, OD615, pilot screen of yeast lifespan reduction project, restrictive growth control (AID 706;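 active means growth inhibition above a set limit, 3 SD over mean compound inhibition, in both replicates, cut at about 43% in these data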;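 further: modified DeaD lifespan yeast strain shifted to restrictive glucose medium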); details: OD615, 48 h, at 10 µM, stronger effect = higher value
[11] = viability gain of MRP-1-high H69AR cells under doxorubicin, pilot screen, MRP-1 activator project, CellTiter-Glo, duplicate (AID 807;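 active means viability increase at or above a cutoff of the median across tested compounds plus 3 SD, cut at about 8.5% in these data, passing the limit was not always enough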;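 further: compound pretreatment 18-22 h then 72 h combined with doxorubicin; 0% = doxorubicin alone and 100% = vehicle without doxorubicin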); details: H69AR viability with doxorubicin, CellTiter-Glo luminescence; at 10 µM; stronger effect = higher value
[12] = growth suppression of beta-catenin knockout HCT116, pilot screen, human colon tumor cells (AID 823;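 active means cell viability at or below a set limit in both duplicate runs, the limit being the all-compound median minus 4 SD, cut at about 23% in these data, passing the limit was not always enough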;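 further: 0% = wells killed by 20 µM Hyamine and 100% = untreated DMSO cell wells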); details: CellTiter-Glo, 60 h, at 10 µM, stronger effect = lower value
[13] = growth suppression of PTEN-deleted HCT116, pilot screen, cell-based, HCT116 clonal line, CellTiter-Glo (AID 824;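 active means viability at or below 27.92% in each of two runs, the all-compound median minus 4 SD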;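 further: 0% = 20 µM Hyamine control and 100% = vehicle cell control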); details: 60 h, at 10 µM, stronger effect = lower value
[14] = inhibitors of the yeast RAM network, pilot screen, dse1pr::URA3 reporter, 5-FOA selection (AID 869;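 active means inhibition over a set limit, the all-compound mean plus 3 SD, in both replicate runs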;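 further: 0% = DMSO wells with no growth and 100% = 10 µM 1-NA-PP1 with full growth; RAM network block rescues cells from 5-FOA so hits raise OD615 growth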); details: S. cerevisiae dse1pr::URA3 5-FOA growth, OD615, 2 d; at 10 µM; stronger effect = higher value; strain carries analog-sensitive mutant Cbk1 kinase
[15] = RAM signaling pathway blockade in yeast – S. cerevisiae, Pdr1DBD-CYC8 efflux-inhibited sensitized strain, primary screen (AID 1298;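 active means RAM network inhibition above 8.4% in each of two replicates, 3 SD over the compound average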;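 further: 0% = DMSO untreated cells without growth and 100% = 10 µM 1-NA-PP1 full growth; higher means more yeast growth rescued from 5-FOA killing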); details: S. cerevisiae cbk1-as DSE1-URA3 strain, 5-FOA growth OD615, 2 d; at 50 µM; stronger effect = higher value
[16] = H69AR cells + 2 uM doxorubicin, measured here: viability with 2 uM doxorubicin, stronger effect = lower value
[17] = H69AR cells, compound alone cytotoxicity

Chain of Receptor tyrosine-protein kinase erbB-2 (Homo sapiens) (P04626 whole entry, looked up): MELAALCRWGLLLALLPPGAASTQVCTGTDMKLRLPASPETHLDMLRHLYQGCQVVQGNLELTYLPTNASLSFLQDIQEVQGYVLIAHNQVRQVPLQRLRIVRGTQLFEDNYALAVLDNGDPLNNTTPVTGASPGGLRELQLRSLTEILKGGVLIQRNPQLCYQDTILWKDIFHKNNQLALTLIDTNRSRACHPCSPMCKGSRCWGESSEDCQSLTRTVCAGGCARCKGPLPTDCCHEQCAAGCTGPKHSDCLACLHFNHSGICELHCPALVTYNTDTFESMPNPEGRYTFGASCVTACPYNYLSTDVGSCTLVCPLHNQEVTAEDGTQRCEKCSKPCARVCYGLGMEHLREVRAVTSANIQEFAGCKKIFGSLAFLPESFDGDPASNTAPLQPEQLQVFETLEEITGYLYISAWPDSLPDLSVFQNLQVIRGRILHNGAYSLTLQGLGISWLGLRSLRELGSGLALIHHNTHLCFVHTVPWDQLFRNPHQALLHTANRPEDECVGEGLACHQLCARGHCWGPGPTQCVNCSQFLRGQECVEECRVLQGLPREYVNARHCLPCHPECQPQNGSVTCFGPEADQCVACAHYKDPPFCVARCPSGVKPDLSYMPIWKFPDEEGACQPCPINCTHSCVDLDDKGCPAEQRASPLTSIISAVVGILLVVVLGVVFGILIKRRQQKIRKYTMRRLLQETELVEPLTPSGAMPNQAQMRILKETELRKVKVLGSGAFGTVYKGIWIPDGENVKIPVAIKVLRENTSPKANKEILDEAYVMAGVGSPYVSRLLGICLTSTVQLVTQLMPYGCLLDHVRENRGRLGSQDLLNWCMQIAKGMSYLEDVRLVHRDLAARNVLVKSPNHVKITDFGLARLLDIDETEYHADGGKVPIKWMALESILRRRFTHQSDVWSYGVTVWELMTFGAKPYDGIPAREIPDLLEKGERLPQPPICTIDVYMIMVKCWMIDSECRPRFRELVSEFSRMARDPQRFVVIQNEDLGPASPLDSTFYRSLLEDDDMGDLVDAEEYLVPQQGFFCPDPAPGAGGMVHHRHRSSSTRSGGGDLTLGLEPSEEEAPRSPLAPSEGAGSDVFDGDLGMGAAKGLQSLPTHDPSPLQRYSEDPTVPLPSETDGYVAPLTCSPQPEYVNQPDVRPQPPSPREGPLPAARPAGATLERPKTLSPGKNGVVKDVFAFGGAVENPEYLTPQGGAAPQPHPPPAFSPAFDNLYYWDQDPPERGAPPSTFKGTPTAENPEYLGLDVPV

SMILES	viability [1] [%]	Her2 level [2]	viability [3]	viability [4]	viability [5]	differential viability (reversal) ([6]; H69AR cells + 2 uM doxorubicin)	viability [6, 16] [%]	viability [6, 17] [%]	inhibition [7]	inhibition [8]	growth inhibition [9]	growth inhibition [10]	viability increase [11]	viability [12]	viability [13]	inhibition [14]	RAM network inhibition [15]
COc1cccc(C2CC(c3ccc(C)cc3)Nc3nc(N)nn32)c1 (stereo not drawn)	88	98.5% (inactive)	88% (inactive)	99.2% (inactive)	97.9% (inactive)	4.01% (inactive)	93.9	97.9	-0.4% (inactive)	-5.9% (inactive)	-2.17% (inactive)	2.23% (inactive)	0.54% (inactive)	98.6% (inactive)	95.5% (inactive)	0.515% (inactive)	-0.56% (inactive)
Cc1cc(NC(=O)CS(=O)(=O)c2cn(Cc3cccc(F)c3)c3ccccc23)no1	124	75.5% (inactive)	124% (inactive)	69.7% (inactive)	92.7% (inactive)	3.98% (inactive)	88.7	92.7	-6.62% (inactive)	-4.67% (inactive)	-5.79% (inactive)	-24.3% (inactive)	-1.03% (inactive)	65.8% (inactive)	72.2% (inactive)	1.3% (inactive)	5.39% (inactive)
N#CCCN1CCN(S(=O)(=O)c2ccc(S(=O)(=O)NC3CCCC3)cc2)CC1	88.5	124% (inactive)	88.5% (inactive)	99.3% (inactive)	107% (inactive)	33.5% (inactive)	73.1	107	-3.46% (inactive)	-8% (inactive)	-9.39% (inactive)	-4.06% (inactive)	-0.87% (inactive)	101% (inactive)	100% (inactive)	2.69% (inactive)	3.21% (inactive)
CCC(=O)N1CCN(c2nc(-c3ccccc3)c3c(c2C#N)CCCC3)CC1	105	93% (inactive)	105% (inactive)	97.2% (inactive)	156% (inactive)	72.2% (inactive)	84	156	-8.24% (inactive)	4.59% (inactive)	-2.54% (inactive)	-4.34% (inactive)	-5.2% (inactive)	75.8% (inactive)	73.1% (inactive)	0.35% (inactive)	2.27% (inactive)
O=C(Nc1ccncc1)c1cccc(F)c1	103	130% (inactive)	103% (inactive)	91.5% (inactive)	92% (inactive)	-0.005% (inactive)	92	92	-3.08% (inactive)	-2.33% (inactive)	-5.12% (inactive)	3.45% (inactive)	-1.19% (inactive)	98.4% (inactive)	91.4% (inactive)	-0.02% (inactive)	2.86% (inactive)
CC(C)Cc1nnc(NS(=O)(=O)c2ccc(Cl)cc2)s1	91.5	98% (inactive)	91.5% (inactive)	90.1% (inactive)	90% (inactive)	-4.72% (inactive)	94.7	90	-4.53% (inactive)	-0.5% (inactive)	-22.6% (inactive)	3.6% (inactive)	2.68% (inactive)	99.2% (inactive)	96.7% (inactive)	1.43% (inactive)	4.53% (inactive)
COc1ccc(N(CC(=O)Nc2ccc3c(c2)OCO3)S(=O)(=O)c2c(C)nn(C)c2C)cc1	90.5	90.5% (inactive)	90.5% (inactive)	118% (inactive)	99% (inactive)	13.8% (inactive)	85.1	99	-0.38% (inactive)	1% (inactive)	-8.51% (inactive)	-11.5% (inactive)	-2.78% (inactive)	93.3% (inactive)	90.5% (inactive)	2.33% (inactive)	3.88% (inactive)
CC(=O)NC(CCS(C)(=O)=O)C(=O)Nc1cc(C)on1 (stereo not drawn)	119	106% (inactive)	119% (inactive)	105% (inactive)	99.1% (inactive)	7% (inactive)	92.1	99.1	-4.67% (inactive)	0% (inactive)	-14.1% (inactive)	-22.3% (inactive)	1% (inactive)	104% (inactive)	95.7% (inactive)	1.99% (inactive)	0.32% (inactive)
CC1=C(C(N)=O)C(c2ccncc2)n2nc(-c3ccccc3Cl)nc2N1 (stereo not drawn)	96	96.5% (inactive)	96% (inactive)	90.1% (inactive)	100% (inactive)	13.3% (inactive)	86.9	100	0.53% (inactive)	-3.11% (inactive)	-8.2% (inactive)	6.52% (inactive)	-0.22% (inactive)	94% (inactive)	98.8% (inactive)	1.56% (inactive)	-0.11% (inactive)
